Assay results reported in PubChem BioAssay AID504652 (National Center for Advancing Translational Sciences (NCATS), 2011).
Among all 360,000 compounds or so, about 11,000 (3.1%) were called active. The sample holds actives, similar compounds and a random draw of the others, so the mix is not that of the screen. No stated cut-off is given here; in the data, active means activity change below about -30%; inactive means the rest.

target: D(1A) dopamine receptor (Homo sapiens) (UniProt P21728); test: Antagonist of Human D 1 Dopamine Receptor: qHTS; settings: HEK293 TREx D1 cells, calcium flux, dopamine EC80; at 10 µM; active compounds read low
Sequence (P21728 whole entry, looked up): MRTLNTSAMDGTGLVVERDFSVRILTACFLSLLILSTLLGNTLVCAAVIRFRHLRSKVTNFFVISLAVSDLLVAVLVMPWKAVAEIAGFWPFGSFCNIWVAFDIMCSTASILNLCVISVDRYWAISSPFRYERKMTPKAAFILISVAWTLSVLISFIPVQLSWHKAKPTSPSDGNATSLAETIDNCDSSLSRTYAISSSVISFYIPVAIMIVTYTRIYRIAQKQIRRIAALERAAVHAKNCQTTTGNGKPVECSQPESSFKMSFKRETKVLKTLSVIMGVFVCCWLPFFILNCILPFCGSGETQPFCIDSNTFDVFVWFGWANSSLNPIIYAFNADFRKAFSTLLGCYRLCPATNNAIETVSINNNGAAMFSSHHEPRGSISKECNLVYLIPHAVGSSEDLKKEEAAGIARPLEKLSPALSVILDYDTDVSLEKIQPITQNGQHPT
Method in brief: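 HEK293 T-REx cells expressing inducible, force-coupled D1 receptor; no-wash Ca dye, 30–90 min RT. Cmpd → 180 s read at 1 Hz → EC80 DA → 180 s read.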
On the % scale 0 is the no-effect control and ±100 the full control effect.

Activity change, negative = inhibition, inactive:
CCOC(=O)C1=C(CCc2ccccc2)NC(=O)NC1c1ccc2ccccc2c1 (centres undefined) 13.1%, Cc1cc(C)cc(-n2c(SCC(=O)NCC3CCCO3)nc3c([nH]c4ccccc43)c2=O)c1 (centres undefined) -4.35%, CN(C(=O)c1ccc2c(c1)N(Cc1cccc(Cl)c1)C(=O)c1ccccc1S2=O)C1CCCCC1 (centres undefined) 2.7%, CCC(C)c1ccc2oc(-c3ccc(NC(=O)c4cc5ccccc5o4)cc3)nc2c1 (centres undefined) -6.42%, CCc1ccc(CN(Cc2ccco2)C(=O)COc2ccc(Cl)c(C)c2)cc1 -3.05%, C#CCOCCOCCOCCNc1nc(N2CCN(C(=O)C(Cc3ccc(O)cc3)n3cc(C(N)CC(C)C)nn3)CC2)nc(N2CCN(C(=O)C(Cc3ccc(O)cc3)n3cc(C(N)C(C)CC)nn3)CC2)n1 (centres undefined) -10.5%, O=S(=O)(Nc1ccc2nc(-c3cccc(Cl)c3)oc2c1)c1ccccc1 2.59%, COc1ccc(-c2nn(CC(=O)Nc3ccccc3F)c3c2cnc2ccc(F)cc23)cc1 -0.202%, O=C(Nc1ccncc1)c1ccccc1[N+](=O)[O-] -0.321%, O=C(c1ccc(C(F)(F)F)cc1)N1CCC(c2nc(-c3ccc(S(=O)(=O)N4CCCC4)cc3)no2)CC1 -0.206%, Cc1nn(-c2ccccc2)c(Cl)c1/C=C/C(=O)c1ccc(O)cc1 -19.2%, O=C(CCC(=O)N1CCCC1)Nc1ccc([N+](=O)[O-])cc1 15.5%, Cn1c(SCc2ccc(F)cc2)nnc1-c1ccncc1 5.13%, CCCCNc1ccc(-c2nc(-c3ccncc3)no2)cc1[N+](=O)[O-] 10.8%, NS(=O)(=O)c1ccc(CCNC(=O)CCCCCn2c(=O)[nH]c3ccccc3c2=O)cc1 5.32%, CC(=O)Cc1nsc(NC(=O)c2ccc(Cl)cc2Cl)n1 -11.9%, CCCCN(CC)C(=O)c1ccc2c(c1)OCO2 -2.46%, COc1ccc(NC(=O)CSc2nc3ccccc3[nH]2)cc1 7.52%, COc1cc(NC(=O)c2cc3ccc4cccnc4c3[nH]2)cc(OC)c1OC -1.04%, Cc1ccc(C)c(NC(=O)Cn2ccn(-c3ccc(F)cc3)c(=O)c2=O)c1 -20%, COc1ccccc1-c1ccnc2[nH]n(-c3ccccc3)c(=O)c12 -7.97%, COc1ccc(C(CC(=O)N2CCN(c3ccccc3)CC2)c2c(O)cc(OC)cc2OC)cc1 (centres undefined) 29.6%, CCc1ccc(NC(=O)Cn2c(=O)n(CCC(=O)NCc3ccc4c(c3)OCO4)c(=O)c3ccccc32)cc1 6.37%, Cc1ccc(C(=O)CSc2nc(-c3ccccc3)nc3c2CCCC3)c(C)c1 17.2%, COc1ccccc1NC(=O)Cn1cnc2ccc(S(=O)(=O)N3CCC(C)CC3)cc2c1=O 0.0222%, COC(=O)[C@H](Cc1ccccc1)NC(=O)Nc1ccc(S(N)(=O)=O)cc1 -6.59%, Cc1ccc(NC(=O)c2nc(S(=O)(=O)Cc3cccc(C)c3)ncc2Cl)cc1 -29.3%, CCOC(=O)c1cc2c(=O)n3ccccc3nc2n(CC2CCCO2)c1=NC(=O)c1ccccc1Br (centres undefined) 4.67%, COC(=O)c1ccc(NC(=O)C(C)N2C(=O)c3ccccc3C2=O)cc1 (centres undefined) -2.2%, CCC(CC)c1nnc(NC(=O)c2nn(C)c(=O)c3ccccc23)s1 0.594%, CCOC(=O)N1CCc2c(sc3c2c(=O)n(-c2ccc(CC)cc2)c(=O)n3C)C1 5.44%, COC(=O)c1ccc(COc2cc([N+](=O)[O-])cc3cccnc23)cc1 -0.242%, Cc1nc2nc(SCC(=O)NC3CCC(C)CC3)nn2c(C)c1Cc1ccccc1Cl (centres undefined) -18.6%, O=C(Nc1ccccc1Br)c1cc(CN2CCCC2)on1 -3.7%, CC(C)c1ccc(NC(=O)Cn2nnc(C(=O)NCCc3ccccc3)c2N)cc1 -8.95%, CC(C)Cc1nnc(NC(=O)CCc2ccccc2)s1 3.92%, CCOC(=O)[C@@H]1[C@H]2COc3cc(OC)ccc3[C@@H]2N2C(=O)N(c3cccc(C)c3)C(=O)[C@@]12C -0.419%, CCOC(=O)c1c(NC(C)=O)c2c3c(sc2n1Cc1c(C)cc(C)cc1C)CCCC3 27.5%, CCc1nc2cccnc2n1-c1ccc(CC(=O)Nc2c(C)cccc2C)cc1 0.844%, COc1cccc(CNC(=O)c2ccc3c(Cl)c4c(nc3c2)CCCC4)c1 -2.7%, CC(C)N(Cc1ccccc1)C(=S)Nc1ccc(OC(F)F)cc1 -4.75%, COc1ccc(Cl)cc1-n1c(CCC(=O)O)ccc1-c1ccc(C)cc1 -15.3%, CC1(C)NC(=O)N(CCOc2cccc(Oc3ccccc3)c2)C1=O 1.02%, CCOc1ccc(NC(=O)CCC(=O)N2CC(C)Oc3ccc(C)cc32)cc1 (centres undefined) -0.916%, Cc1ccc(OCc2nc(C#N)c(N3CCCC3)o2)cc1 -1.06%, Cc1cc(=O)c2cc(C(=O)Nc3cccc(C)c3C)ccc2[nH]1 -7.41%, CC(=O)N1C(=O)/C(=C2\SC(=S)N(NC(=O)c3ccc(O)cc3)C2=O)c2ccccc21 2.62%, CC(C)(C)C1CCc2c(sc(NC(=O)c3ccccc3F)c2C(=O)N2CCCCC2)C1 (centres undefined) 4.22%, CN(C(=O)COc1ncnc2c1cnn2-c1ccccc1)C1CCCCC1 2.82%, CN(Cc1ccccc1)C(=O)COc1ccccc1 2.23%, CCOC(=O)N1CCC(Nc2c(NCCN3CCN(c4cccc(Cl)c4)CC3)c(=O)c2=O)CC1 -24%, N#CC1(NC(=O)COC(=O)CCN=C2NS(=O)(=O)c3ccccc32)CCCCC1 -2.93%, Cc1ccc(CNS(=O)(=O)c2ccc(C(=O)N(C)C)s2)cc1 5.34%, CCN(Cc1ccccc1)C(=O)Cc1ccc(OC)c(S(=O)(=O)N2CCOCC2)c1 -8.6%, Cc1nn(-c2ccc(N3CCCCC3)nn2)c(C)c1CCC(=O)NCc1ccccc1F -7.94%, Cc1ccc(C)c(N2CCN(C(=O)CCc3c(C)nc4c(c3C)c(=O)n(C)c(=O)n4C)CC2)c1 7.99%, Cn1nc(-c2ccccc2)c(CSc2cccc(Cl)c2)c1Cl 2.15%, COc1cccc(CNC(=O)Cc2csc(Nc3nc(=S)[nH]c4ccccc34)n2)c1 -0.499%, Cc1ccc2[nH]c3c(c2c1)CN(C(=O)CN1CCN(c2ccccc2)CC1)CC3 -26.5%, CC(=O)N1CCN(CC(=O)Nc2ccc(C)c(F)c2)CC1 1.94%, Cn1cnc([N+](=O)[O-])c1Sc1ccccc1 1.72%, CCOC(=O)c1c(NC(=O)C(C)Sc2c[nH]c3ccccc23)sc2c1CCC2 (centres undefined) 4.04%, COc1cccc(C(=O)Nc2ccc3oc(-c4ccc5ccccc5c4)nc3c2)c1 7.96%, COC(=O)CN1C(=O)CSc2ccc(S(=O)(=O)Nc3cc(C)ccc3C)cc21 7.51%, O=S(=O)(Nc1ccccc1Br)c1cccs1 11.5%, Cc1ccc2[nH]c3c(=O)n(CC(=O)NC(C)C)ncc3c2c1 5.41%, Cc1ccc(S(=O)(=O)c2nc(-c3ccco3)oc2SCC(=O)Nc2ccc(F)cc2)cc1 -3.5%, COc1cc(CN2CCN(Cc3ccc(C)cc3)CC2)c([N+](=O)[O-])cc1OC 5.79%, COc1ccccc1Nc1c2c(nc3ccc(NC(=O)/C=C/c4cc(OC)c(OC)c(OC)c4)cc13)CCCC2 3.33%, NC(=O)C1CCN(C(=O)c2cccc(NC(=O)c3nsc4ccccc34)c2)CC1 7.53%, CC(=O)c1cc(C#N)c(SCC(=O)Nc2nccs2)nc1C 2.32%

Activity change, negative = inhibition, active:
CCOC(=O)CC1COCCN1C(=O)c1cc(COc2ccc(F)c(F)c2)on1 (centres undefined) -41%, NS(=O)(=O)c1ccc(CCNc2nc(C(F)(F)F)nc3ccccc23)cc1 -36%, O=C(c1ccc(F)c(S(=O)(=O)N2CCOCC2)c1)N(CCc1ccccc1)Cc1ccccc1 -39.2%, Cc1ccc(Cl)cc1NC(=O)CSc1nccn1C -34.7%, O=C(CNC(=O)c1ccc2ccccc2c1)Nc1ncccc1O -39.8%, Cc1cccc(C(=O)NCCCN2CCCC2=O)c1 -31.5%, CCN(CC)CCNc1ncnc2c1cnn2-c1cc(Cl)ccc1C -31%, CCOC(=O)[C@H]1[C@H]2COc3cc(OC)ccc3[C@@H]2N2C(=O)N(c3ccc(Br)cc3)C(=O)[C@@]12C -55.7%, Cc1c(NC(=O)/C=C/C(=O)O)cccc1[N+](=O)[O-] -41.8%, C/C(=C\C(=O)c1ccccc1)Nc1cccc(O)c1 -30.1%, NC(=O)NC(=O)C(OC(=O)CCNS(=O)(=O)c1ccccc1)c1ccccc1 (centres undefined) -53%, CCN(Cc1ccccc1)S(=O)(=O)c1cc2c3c(c1)CCN3C(=O)CC2 -34.1%, Cc1nnc(SC(C)C(=O)Nc2ccc(S(=O)(=O)NC3CCCCC3)cc2)s1 (centres undefined) -34.5%, COC(=O)[C@]1(C)N[C@H](c2ccc(-c3ccc(Cl)c(Cl)c3)cc2)[C@@H]2C(=O)N(C)C(=O)[C@@H]21 -31.4%, O=C(Nc1nnc(C2CC2)s1)C1=NN(C2CCS(=O)(=O)C2)C(=O)CC1 (centres undefined) -30.2%, O=S(=O)(c1cccc(Cn2nnc(-c3ccc(F)cc3)n2)c1)N1CCOCC1 -46.2%, Cc1c(C(=O)N2CC(C)OC(C)C2)sc2nc(-c3ccccc3)cn12 (centres undefined) -32.4%, S=C(NCC1COc2ccccc2O1)Nc1ccc(Br)cc1 (centres undefined) -47.7%
